Source: PubChem BioAssay (National Center for Advancing Translational Sciences (NCATS))
An excerpt weighted towards active compounds, which were near 9% of everything screened.
HttQ103 aggreg: mutant huntingtin aggregation inhibition. AID 1688. PC12 HttQ103-GFP aggregates, Acumen cytometry, 40 h. Potency, µM (top dose mostly 46.1 µM), for the others: at the highest dose activity change, negative = inhibition, actives largely listed as inhibitors. hit rate 1.1% among 220,000; note: % is set by controls: 0 for no effect and ±100 for the full control effect; nearly all actives have a fitted effect of over 60% in size
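Ecdysone-promoter PC12 model expressing HTT exon 1 Q103 fused to GFP, induced by tebufenozide at 100 nM final. Compounds titrated; aggregates sized 1–25 µm scored on a 488 nm laser cytometer.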
HTT cytoprotect: Huntington cell model cytoprotection by ATP luminescence; PC12 HTT-Q103 induced, cytoprotection, ATP luminescence, 40 h; Potency, µM (doses to about 56.4 µM), inactives show cytoprotection (ATP increase), actives largely listed as activators; hit rate 0.14% among 230,000; AID 1471; note: % of control where 0% means no effect; nearly all actives have a fitted effect of over 45% in size
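ATP quantification (ATPlite) reports survival of PC12 cells in which tebufenozide, 100 nM final, switches on Htt exon 1 with 103 glutamines linked to GFP; compounds are titrated.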
KinaseGlo FLuc: Kinase-Glo luciferase inhibition (counter-screen); Q27757; Potency, µM (top dose mostly 38.3 µM), without a hit: at the highest dose activity change, negative = inhibition, most hits filed as inhibitors; hit rate 0.28% among 200,000; Kinase-Glo luciferase, ATP luminescence, 8 min; note: % is set by controls: 0 for no effect and ±100 for the full control effect; nearly all actives have a fitted effect of over 60% in size
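Compounds were added to a substrate mix at pH 7.2 (50 mM imidazole, 10 uM ATP, within the enzyme's linear range), followed by Kinase-Glo detection reagent; luminescence was measured after 8 minutes at ambient temperature.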
HPGD inh: inhibitors of human 15-hydroxyprostaglandin dehydrogenase (HPGD) | P15428 | purified HPGD, NADH fluorescence kinetic, PGE2 substrate | Potency, µM, for the others: top-dose activity change, negative = inhibition, actives largely listed as inhibitors | hit rate 4.3% among 150,000 | AID 894; active = well fitted inhibition curve with a large enough effect, not every such curve was filed as active; inconclusive = small, poorly fitted or top-dose-only effect, or another doubt; inactive = no such curve, though single readings can be large or run the other way; note: % is set by controls: 0 for no effect and ±100 for the full control effect
Target sequence (P15428 whole entry, looked up): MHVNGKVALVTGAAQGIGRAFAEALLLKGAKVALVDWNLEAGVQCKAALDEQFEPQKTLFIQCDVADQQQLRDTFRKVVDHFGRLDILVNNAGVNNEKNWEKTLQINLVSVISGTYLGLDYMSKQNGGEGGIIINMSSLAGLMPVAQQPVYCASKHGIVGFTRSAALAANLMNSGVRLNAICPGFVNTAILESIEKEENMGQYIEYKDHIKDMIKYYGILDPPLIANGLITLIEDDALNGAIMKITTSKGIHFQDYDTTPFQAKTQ
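20 nM HPGD preincubated 15 min at room temperature with compound in 50 mM Tris-HCl pH 8, 0.01% Tween 20. Started with 1 mM NAD+ and 30 uM prostaglandin E2; NADH fluorescence (360/450 nm) read 5 times over 30-s intervals, last minus first.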
ALDH1A1 inh: inhibitors of human aldehyde dehydrogenase 1A1 | hit rate 7.3% among 220,000 | AID 1030 | P00352 | Purified ALDH1A1, NADH fluorescence, propionaldehyde substrate | Potency, µM (titrated, usually from 75.3 µM), for the others: at the top dose activity, negative = inhibition, most hits filed as inhibitors; active = well fitted inhibition curve with a large enough effect, not every such curve was filed as active; inconclusive = small, poorly fitted or top-dose-only effect, or another doubt; inactive = no such curve, though single readings can be large or run the other way;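 note: plate controls were no enzyme wells and a reference inhibitor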
Target sequence (P00352 whole entry, looked up): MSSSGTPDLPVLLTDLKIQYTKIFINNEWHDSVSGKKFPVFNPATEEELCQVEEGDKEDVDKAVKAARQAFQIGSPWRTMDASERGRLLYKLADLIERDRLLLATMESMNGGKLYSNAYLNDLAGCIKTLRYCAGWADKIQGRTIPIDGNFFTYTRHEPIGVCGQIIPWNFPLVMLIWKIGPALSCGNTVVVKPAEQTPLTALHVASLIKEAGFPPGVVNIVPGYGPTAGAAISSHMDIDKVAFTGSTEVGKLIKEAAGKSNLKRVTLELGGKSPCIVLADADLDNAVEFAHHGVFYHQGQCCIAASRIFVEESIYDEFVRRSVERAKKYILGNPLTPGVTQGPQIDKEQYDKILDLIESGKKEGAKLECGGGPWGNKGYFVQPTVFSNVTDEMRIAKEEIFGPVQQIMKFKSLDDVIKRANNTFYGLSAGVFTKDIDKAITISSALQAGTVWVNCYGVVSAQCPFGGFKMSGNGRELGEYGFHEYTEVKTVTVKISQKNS
Lamin A splicing: changes lamin A minigene splicing in HeLa cells. HeLa LMNA splicing GFP/RFP minigene ratio, 48 h. Potency, µM (titrated, usually from 46.1 µM), inactives show at the top dose ratio change, negative = inhibition, hits mostly inhibitors. hit rate 0.01% among 200,000; active = well fitted inhibition curve with a large enough effect in the signal ratio, with a control signal flat, not every such curve was filed as active; inconclusive = small, poorly fitted or top-dose-only effect, or effect the other way, or a change in a side signal; the % refers to the signal ratio; note: % is set by controls: 0 for no effect and ±100 for the full control effect
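S3 HeLa cells stably expressing lamin A-EGFP splicing minigene plus DsRed2, 600 cells/well, 48 h compound exposure at 37C. Laser-scanning cytometry; analysed as GFP (500-530 nm)/RFP (575-640 nm) total intensity ratio; 0.5% DMSO vehicle.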
* hit, by the source's call; ? = inconclusive; nt = no result given; [ ] = remark or other dose. Unless noted, calls come from the whole dose curve; as a rule, active = well fitted curve in the direction sought with a large enough effect; inconclusive = small, poorly fitted or top-dose-only effect, or another doubt; inactive = no such curve, though single readings can be large; an effect the other way counts as inactive or inconclusive. Potency is the fitted concentration of half-maximal effect.

SMILES | HttQ103 aggreg | HTT cytoprotect | KinaseGlo FLuc | HPGD inh | ALDH1A1 inh | Lamin A splicing
N#C/C(=C\c1cn[nH]c1-c1ccc(Cl)cc1)C(=O)NCc1ccccc1 | -14% | -22% | -5% | ? | 22µM* | 2%
O=C(CSc1nnc(CN2CCOCC2)n1-c1ccc(Cl)cc1)Nc1ccc2c(c1)OCO2 | 10% | -7% | 0% | 0% | -8% | 11%
Cc1ccc(S(=O)(=O)Cn2nnnc2C(C(C)C)N2CCSCC2)cc1 (configuration not stated) | -14% | 8% | -1% | -12% | -4% | 10%
c1ccc(-c2ccccn2)nc1 | 8% | 5%[1.9 µM] | 0% | -11% | 3% | ?
NS(=O)(=O)c1ccc(NC(=O)C2Cc3ccccc3C(=O)O2)cc1 (configuration not stated) | 6% | 6% | -3% | nt | -1% | nt
CN(C)c1ccc(C(=S)Nc2ccccc2)cc1 | -7% | -19%[10 µM] | -3% | -24% | ? | -15%
O=C1C=C(N2CCCCCC2)C2(CCCCC2)O1 | nt | nt | 0% | nt | 8.9µM* | nt
C#CCNC(=O)C1=C[C@H](C)[C@@H](CCCO)[C@H](OCC)O1 | 9%[9.22 µM] | 7%[10 µM] | nt | nt | 4% | nt
FC(F)(F)c1cc(-c2ccco2)nc(N2CCN(Cc3ccccc3)CC2)n1 | 1% | 31% | -5% | -19% | 22µM* | -19%
CCOC(=O)C1(CCCc2ccccc2)CCN(C(=O)CCc2cnn(C)c2)CC1 | 1%[9.22 µM] | 24%[10 µM] | 1% | nt | ? | 5%[46 µM]
CCc1ccc(C(=O)CSc2n[nH]c(-c3ccncc3)n2)cc1 | ? | -35% | 0% | 11µM* | ? | ?
O=C(CSCc1ccc(Cl)cc1)NN=C1CCCCCC1 | 4% | 15%[10 µM] | 0% | -14% | 14µM* | -3%
O=S(=O)(c1ccc2ccccc2c1)N1CCN(C2Cc3ccccc3C2)CC1 | -13% | 5%[10 µM] | -2% | -10% | 28µM* | -9%
COc1ccc(NC2=CC(c3ccc(OC)c(OC)c3)N(c3ccc(OC)cc3)C2=O)cc1 (configuration not stated) | 11% | nt | 0% | ? | 14µM* | ?
COC(=O)C(C)N(C(=O)c1ccc(Cl)cc1)c1c(C)cccc1C (configuration not stated) | 4%[9.22 µM] | 9% | 1% | -3% | 11% | 0%
Cc1ccc(C(=O)Nc2ccnc(-c3cccnc3)n2)cc1 | -10% | 1%[10 µM] | -1% | nt | 0% | ?
CCn1c(Cc2ccccc2)n[nH]c1=S | 0%[9.22 µM] | 11%[10 µM] | nt | nt | nt | nt
O=C(NN=C1C2CC3CC1CC(Cl)(C3)C2)c1cccs1 | -5% | -25% | -1% | nt | 3.2µM* | nt
Cc1ccc(CSC(Nc2ccc(F)cc2)=C(C#N)C#N)cc1 | 6.3µM* | -30%[10 µM] | -1% | -6% | ? | ?
Cc1ccc(CN2CC34C=CC(O3)C(C(=O)NCc3ccco3)C4C2=O)cc1 (configuration not stated) | -10% | -24% | -2% | 1% | -8% | 12%
O=C1C(CCCNC(=S)NCc2ccccc2)NC(=S)N1Cc1ccccc1 (configuration not stated) | 8% | 11%[10 µM] | -2% | ? | 32µM* | -1%
CCN(CC)CCNC(=O)c1ccc2c(c1)ncn2C1CCCCC1 | 1% | -5% | 1% | -2% | -7% | -5%[0.0737 µM]
CN1C(=O)C(Cl)(Cl)C(=O)c2ccccc21 | ? | -6%[10 µM] | -4% | 22µM* | 0.4µM* | ?
O=C(O)Cc1sc(N/N=C\c2ccccc2)nc1-c1ccccc1 | -14% | -3%[10 µM] | -4% | ? | 1.1µM* | ?
CCCCC(=O)Nc1sc2c(c1-c1nc3ccccc3s1)CCN(C(C)=O)C2 | 0% | 2%[10 µM] | 4% | -20% | 25µM* | ?
SMILES | HttQ103 aggreg | HTT cytoprotect | KinaseGlo FLuc | HPGD inh | ALDH1A1 inh | Lamin A splicing
O=C(COC(=O)c1ccc(NS(=O)(=O)c2ccc3c(c2)OCCO3)cc1)NC1CC1 | -11% | 3% | 10% | -22% | -12% | -5%
O=C(Nc1cc(Cl)cc(Cl)c1)C(NCC1CCCO1)c1ccccc1 (configuration not stated) | 17% | -14%[10 µM] | nt | nt | 4.5µM* | -14%
CC1=CC(C)(C)N2C(=O)C3(C(C#N)=C(N)OC4=C3C(=O)CC(C)(C)C4)c3cccc1c32 (configuration not stated) | -5% | -10% | -7% | -5% | ? | -6%
O=c1c[n+]([O-])c2ccccc2n1OCc1ccccn1 | 7% | 16% | -3% | -20% | ? | 2%
COCCn1c(=O)c(C)nc2cnc(OCc3ccccc3)nc21 | nt | 2% | 2% | -13% | 9% | nt
CC1(C)Cc2c(sc3c2c(=N)n(Cc2ccco2)c(=O)n3Cc2ccccc2)CO1 | ? | -25% | 3% | -8% | ? | 18%
CCc1ccc(Nc2nnc(SCc3cc(=O)n4ccsc4n3)s2)cc1 | 20% | -5% | -4% | 20µM* | ? | ?
O=c1c(-c2ccc(O)cc2)coc2cc(O)cc(O)c12 | 2% | -81% | -11% | 25µM* | -8% | ?
Cc1cc2cc(CNC(=O)c3ccc(S(=O)(=O)N4CCOCC4)cc3)ccc2n1C | -10% | -13%[10 µM] | 0% | -13% | 25µM* | -7%
COc1ccc(CCN2C(=O)CC(Nc3ccc(N4CCOCC4)cc3)C2=O)cc1OC (configuration not stated) | 17% | 2% | 10% | -5% | ? | 7%
CCOC(CNC(=O)c1ccc(N2CCc3ccccc32)c([N+](=O)[O-])c1)OCC | -31% | 7%[10 µM] | -6% | -19% | 10µM* | ?
O=c1cc(-c2ccccc2O)oc2c(O)c(O)ccc12 | nt | -28%[1.9 µM] | -4% | 10µM* | 2.5µM* | nt
C#CCOC(=O)C[N+](C)(C)C/C=C/c1ccccc1 | -11%[9.22 µM] | 5%[10 µM] | 5% | nt | 2% | ?
CCn1cnc2sc(C(=O)N(Cc3ccc(N(C)C)cc3)Cc3ccco3)c(C)c2c1=O | 22% | 12%[10 µM] | 3% | -14% | 8.9µM* | ?
c1ccc(-c2nnc(CN3CCCc4ccccc43)o2)cc1 | 0% | -11% | 0% | ? | 8.9µM* | -4%
Cc1cc2c(nn1)CCc1c-2no[n+]1[O-] | -11%[9.22 µM] | 13%[10 µM] | nt | nt | nt | nt
c1ccc(-c2noc(CSc3nnc(Cc4cccs4)n3-c3ccccc3)n2)cc1 | -8% | -15%[0.074 µM] | 2% | -1% | ? | ?
COc1cccc(CCc2nnc(CCC(=O)N3CCN(Cc4ccccn4)CC3)o2)c1 | 34%[9.22 µM] | -5%[10 µM] | nt | nt | 8.9µM* | nt
COc1cc(SC)ccc1C(=O)N1CCN(c2ccc(O)cc2)CC1 | -12% | -21% | 0% | nt | ? | ?
CCCOc1ccc2oc(=O)c3c(c2c1)CCCN3C(=O)CN1CCN(c2ncccn2)CC1 | 23% | 20% | nt | nt | 2.8µM* | -1%
O=C(NC1CCCCCC1)c1cc2n(n1)C(C(F)(F)F)CC(c1ccco1)N2 (configuration not stated) | 4% | -14% | 2% | -9% | -9% | -4%
C=CCNC(=O)c1ccc(-c2nc(-c3ccc(Cl)cc3Cl)cs2)cc1 | 1% | -28%[10 µM] | 1% | 4µM* | 1% | -2%
COc1ccc(C(=O)N/N=C/c2ccc(OC)c(OS(=O)(=O)c3ccccc3)c2)cc1 | -6% | 10%[10 µM] | -1% | -13% | 10µM* | ?
